Assay outcomes deposited in PubChem BioAssay by National Center for Advancing Translational Sciences (NCATS).
The list is not random: actives were taken first. Their share in the collection is about 19%.
TGFb SMAD3 inh: TGF-b pathway inhibition; hit rate 1.2% among 410,000; AID 588855; Potency, µM (titrated, usually from 46.1 µM), actives largely listed as inhibitors; HepG2 CAGA-GFP TGF-b/SMAD3 reporter, GFP fluorescence, 18 h; TGF-beta stimulated, 500 pg/mL final; further: nearly all actives have a fitted effect of over 65% in size
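HEPG2 CAGA-GFP, 1000 cells/well; 2 h settle, 37 C; cpd via pin tool; TGF-b 500 pg/mL final; 18 h, 37 C; GFP imaging ex488/em500-530; %Activity normalised to -TGF-b and +DMSO controls; CRC fit, curve class.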
DT40 TDP1 CPT: growth inhibition of DT40 Tdp1-/-;hTDP1 cells with camptothecin (screen for TDP1 inhibitors) | chicken DT40 Tdp1-/-;hTDP1 cells + 20 nM CPT, ATP luminescence, 48 h | Potency, µM (doses to about 46.2 µM), most hits filed as inhibitors | hit rate 12% among 420,000; further: nearly all actives have a fitted effect of over 55% in size
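Cell growth measured by CellTiter-Glo luminescence after a minimum 48 h, 37 C compound exposure with 20 nM CPT in Tdp1-knockout DT40 cells stably expressing hTDP1, seeded 400/well; qHTS titration format.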
TDP1 block: TDP1 (human) enzyme inhibition. recombinant TDP1, AlphaScreen DNA substrate cleavage. Potency, µM (titrated, usually from 130 µM), usual class: inhibitors. AID 485290. hit rate 0.28% among 350,000. Q9NUW8; further: nearly all actives have a fitted effect of over 40% in size
Target sequence (Q9NUW8 whole entry, looked up): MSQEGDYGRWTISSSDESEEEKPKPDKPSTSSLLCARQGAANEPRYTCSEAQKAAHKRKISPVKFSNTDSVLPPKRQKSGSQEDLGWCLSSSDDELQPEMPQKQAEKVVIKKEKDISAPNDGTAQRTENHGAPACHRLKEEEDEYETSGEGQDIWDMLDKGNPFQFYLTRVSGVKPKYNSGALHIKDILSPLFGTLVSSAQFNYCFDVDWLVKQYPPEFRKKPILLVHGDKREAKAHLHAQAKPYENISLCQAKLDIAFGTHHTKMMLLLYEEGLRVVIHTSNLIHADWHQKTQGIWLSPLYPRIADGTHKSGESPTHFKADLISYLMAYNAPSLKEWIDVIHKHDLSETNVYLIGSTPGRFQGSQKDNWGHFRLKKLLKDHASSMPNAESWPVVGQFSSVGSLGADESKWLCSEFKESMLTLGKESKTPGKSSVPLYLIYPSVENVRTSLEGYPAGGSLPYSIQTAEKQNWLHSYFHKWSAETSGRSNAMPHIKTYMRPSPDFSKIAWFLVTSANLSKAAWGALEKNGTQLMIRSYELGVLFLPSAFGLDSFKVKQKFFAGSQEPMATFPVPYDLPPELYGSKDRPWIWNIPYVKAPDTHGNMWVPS
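Enzyme-compound mixtures sat 15 min at room temperature, followed by a 5 min reaction with 15 nM final substrate and 10 min with AlphaScreen beads. Recombinant human Tdp1 was used at 1 nM final.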
HepG2 viability: counter-screen for TGF-b inhibitors: cytotoxicity in HepG2 cells | HepG2 CAGA-GFP viability, ATP luminescence, 18 h | Potency, µM (titrated, usually from 46.1 µM), most hits filed as cytotoxic | hit rate 0.76% among 410,000 | AID 588856
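HepG2 CAGA-GFP cells (1000/well, DMEM with 1% FBS) received compound, then TGF-beta at 500 pg/mL final, and were incubated 18 hours at 37 degrees C. Viability was read by CellTiter-Glo luminescence. Media-only wells were set as complete cell-killing and DMSO as no toxicity.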
IL1B secr inh: blocks inflammasome-driven IL-1 beta release; THP-1 LPS/ATP IL-1B secretion, AlphaLISA, 16 h; hits give low values; activity change, % at 57.5 µM; hit rate 4.7% among 360,000; AID 743279; in the data active means activity change below about -50%; inconclusive means mostly about -30% to -49%
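Secreted IL-1B measured by AlphaLISA bead assay after 16 h compound exposure of THP-1 cells; compounds (final up to 57.5 uM) added 1 h before LPS (250 ng/mL) and ATP (1.25 mM) stimulation; lower signal means less secretion.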
TDP1 cell noCPT: qHTS for Inhibitors of human tyrosyl-DNA phosphodiesterase 1 (TDP1): qHTS in cells in absence of CPT; Potency, µM (doses to about 46.2 µM), usual class: inhibitors; DT40 Tdp1-/- hTDP1 cells, no CPT, ATP luminescence, 48 h; hit rate 15% among 420,000; further: nearly all actives have a fitted effect of over 55% in size
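DT40 Tdp1-/-;hTDP1 cells, no CPT (DMSO vehicle only), 400 cells/well; compounds pin-transferred; ≥48 hr, 37 °C; CellTiter-Glo 30 min RT dark, luminescence read.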
Hits are given with their value; . = inactive; ? = inconclusive; / = not tested or not shown; ! = repeats disagree; [ ] = dose if it differs, or a comment. Unless noted, the call rests on the fitted dose curve; in most records, active means well fitted curve in the direction sought with a large enough effect; inconclusive means small, poorly fitted or top-dose-only effect, or another doubt; inactive means no such curve, though single readings can be large; an effect the other way counts as inactive or inconclusive.

SMILES	TGFb SMAD3 inh	DT40 TDP1 CPT	TDP1 block	HepG2 viability	IL1B secr inh	TDP1 cell noCPT
COc1cc(CNC(=O)CCCC/C=C/C(C)C)ccc1O	.	11µM!	.	.	.	8.9µM!
C=CCn1c(O)c(C(CC)=NCc2ccco2)c(=O)[nH]c1=O	.	.	/	.	.	.
CC(O)(CS(=O)(=O)c1ccc(F)cc1)C(=O)Nc1ccc(C#N)c(C(F)(F)F)c1 (stereo not drawn)	/	15µM	.	/	/	11µM
CC(C)CN(C(=O)CN1CC=C(c2ccccc2)CC1)c1c(N)n(CC(C)C)c(=O)[nH]c1=O	.	?	.	.	.	18.4µM
CCOC(=O)C(O)(c1ccc(NC(=S)NC(=O)c2ccc(Cl)cc2Cl)cc1)C(F)(F)F (stereo not drawn)	.	?	.	.	?	25.9µM
COc1cc(C(c2c(C)[nH]n(-c3ccccc3)c2=O)c2c(C)[nH]n(-c3ccccc3)c2=O)cc(OC)c1OC	?	.	.	.	-78	?
CCC1(C)CC(C(N)=S)CCO1 (stereo not drawn)	.	18.4µM	.	.	.	20.6µM
O=c1c2ccccc2nc(/C=C/c2cccc3ccccc23)n1-c1ccccc1Cl	.	11.6µM	.	.	/	10.3µM
COc1ccc(C=C2C(=O)NC(=S)NC2=O)cc1OC	.	.	/	.	.	.
CCCCC/C=C\C/C=C\C/C=C\C/C=C\CCCC(=O)NCc1ccc(O)c(OC)c1	/	/	.	/	/	/
CC[C@@H](C(=O)O)[C@@H]1O[C@@H]([C@@H](C)[C@H](O)[C@H](C)C(=O)[C@H](CC)[C@H]2O[C@]3(C=C[C@@H](O)[C@]4(CC[C@@](C)([C@H]5CC[C@](O)(CC)[C@H](C)O5)O4)O3)[C@H](C)C[C@@H]2C)[C@@H](C)C[C@@H]1C	/	0.47µM	/	/	/	0.27µM
Cc1ccc(-n2nc(C)c3c2NC(=O)CSC3c2ccc(O)cc2)cc1Cl (stereo not drawn)	.	.	.	.	/	?
COc1ccccc1-n1c(-c2ccccc2Cl)nc2ccccc2c1=O	.	?	/	.	.	15µM
CN1CC[C@@]2(CCCN(C(=O)c3ccncc3)C2)C1	/	.	/	/	/	.
CC(C)[C@]1(O)[C@@H](OC(=O)c2ccc[nH]2)[C@@]2(O)[C@@]3(C)C[C@]4(O)O[C@@]5([C@H](O)[C@@H](C)CC[C@]35O)[C@@]2(O)C41C	.	.	.	.	/	?
CSc1ccc(/C=C/c2nc3ccccc3c(=O)n2-c2cccc(Cl)c2C)cc1	?	?	.	.	/	?
COC(=O)C(O)(c1ccc(NC(=O)NC2CCCCC2)cc1)C(F)(F)F (stereo not drawn)	.	.	.	.	.	?
CCOc1cc2c(cc1OCC)-n1cccc1C(c1cc(OC)ccc1F)NC2 (stereo not drawn)	.	18µM	/	.	.	16µM
C=C[C@]12CN(C)[C@H]3C1[C@@]1(C(=O)Nc4ccccc41)[C@H]1C[C@H]2[C@H]3CO1	/	/	.[21 µM]	/	/	/
Cc1cccnc1-n1c(-c2ccco2)nc2ccccc2c1=O	.	.	.	.	.	?
O=c1[nH]/c(=C\c2ccc(N(CCCl)CCCl)cc2)c(=O)[nH]/c1=C\c1ccc(N(CCCl)CCCl)cc1	.	3.16µM	/	.	/	?
COC(=O)[C@@H]1N=C(c2ccc(OC)cc2)O[C@]12C(=O)N(Cc1ccc(OC)cc1)c1ccccc12	/	18µM	/	/	.	?
C/C=C1/C[C@@H](C)[C@@](C)(O)C(=O)OCC2=CCN3CC[C@@H](OC1=O)[C@@H]23	.	/	.	.	/	/
COc1ccc(-n2c(/C=C/c3ccc(O)cc3)nc3ccccc3c2=O)cc1	?	23.1µM	/	.	-54.3	20.6µM
Cn1c(O)c(C=NCCN2CCN(C(=O)Nc3ccccc3)CC2)c(=O)n(C)c1=O	.	.	.	.	/	.
SMILES	TGFb SMAD3 inh	DT40 TDP1 CPT	TDP1 block	HepG2 viability	IL1B secr inh	TDP1 cell noCPT
COc1ccc(C2C=C(c3ccccc3)Nc3nc(NC(=O)/C=C/c4ccccc4Cl)nn32)cc1 (stereo not drawn)	?	5.2µM	.	.	/	3.7µM
CP(=O)(Nc1ccccc1)C(Cl)(Cl)Cl (stereo not drawn)	.	.	.	.	.	.
O=C1NCc2c1c1c3ccccc3[nH]c1c1[nH]c3ccccc3c21	?	3.2µM	.	13µM	/	2.8µM
COC(=O)C1=C(c2ccc(F)cc2OCc2ccccc2)C[C@@H]2CC[C@H]1N2C(=O)NC1CCCCC1	?	?	.	.	.	?
COC[C@]12CN(C=O)C3C4C(OC)C1[C@@]3(C1CC3(O)C(OC)C(O)C4(OC(C)=O)C1C3OC(=O)c1ccccc1)[C@@H](OC)CC2O (stereo partly drawn)	/	.	.	/	/	.
COc1cc(C2Nc3c(C)cc(C)cc3-c3cc(C)nn32)cc(OC)c1O (stereo not drawn)	?	5.8µM	.	.	/	4.11µM
CCOc1ccc(N(C(C)C(=O)Nc2cc(Cl)ccc2OC)S(C)(=O)=O)cc1 (stereo not drawn)	?	0.58µM	/	.	/	0.52µM
CCOc1ccc(-c2nc(CSCC(=O)NCCc3ccc(OCC)c(OCC)c3)c(C)o2)cc1	.	14.6µM	.	.	/	16.4µM
